The whole screen tested about 340,000 compounds, of which about 2,100 (0.62%) were called active.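 Rule for the calls: active = first-screen hits whose inhibition reached a set limit at any dose in the follow-up dose series; inconclusive = inhibition above the set first-screen limit but never retested; inactive = the rest.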 Only a sample is shown. Results with a measured potency or affinity are listed apart.

Chain of Rac GTPase-activating protein 1 (Homo sapiens) (Q9H0H5 whole entry, looked up): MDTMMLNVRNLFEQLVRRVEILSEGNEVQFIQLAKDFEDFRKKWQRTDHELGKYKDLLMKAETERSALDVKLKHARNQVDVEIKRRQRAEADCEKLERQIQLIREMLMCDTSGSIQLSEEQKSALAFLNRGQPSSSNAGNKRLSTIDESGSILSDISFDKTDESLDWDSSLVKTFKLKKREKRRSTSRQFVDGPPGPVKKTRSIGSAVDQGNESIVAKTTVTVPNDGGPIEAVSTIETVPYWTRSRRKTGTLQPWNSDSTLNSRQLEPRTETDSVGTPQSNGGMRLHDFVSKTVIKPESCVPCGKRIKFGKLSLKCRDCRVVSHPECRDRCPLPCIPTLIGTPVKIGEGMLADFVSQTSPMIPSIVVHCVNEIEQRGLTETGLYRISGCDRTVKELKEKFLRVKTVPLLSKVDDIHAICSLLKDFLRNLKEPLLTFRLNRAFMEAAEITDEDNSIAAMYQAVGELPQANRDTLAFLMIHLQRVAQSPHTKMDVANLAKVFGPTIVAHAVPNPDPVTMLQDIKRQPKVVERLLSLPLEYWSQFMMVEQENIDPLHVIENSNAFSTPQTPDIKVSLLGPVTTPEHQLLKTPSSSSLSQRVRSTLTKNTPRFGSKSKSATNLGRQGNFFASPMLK

The assay concerns the target Rac GTPase-activating protein 1 (Homo sapiens) (UniProt Q9H0H5). Description: blockers of MgcRacGAP-driven Rac1 GTP hydrolysis – biochemical, ADP Hunter fluorescence, primary and confirmatory, confirmation (AID 624330).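 Note: fluorescence reports GDP produced by GAP-driven GTP hydrolysis.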 The note with it: MgcRacGAP-stimulated Rac1 GTP hydrolysis, at 30 µM, stronger effect = higher value, GST-tagged Rac1 F28L mutant substrate.
With `O=C1CN(C(=O)CNCc2ccc(Cl)cc2)c2ccccc2N1`, the inhibition was 31.7% (inactive).
As to `CCCC(C(=O)Nc1ccc(S(=O)(=O)N2CCOCC2)cc1)c1ccccc1` (stereo not drawn), the inhibition was 4.26% (inactive).
On to `Cc1nn(C)c(C)c1NC(=O)CN1CCC(O)(c2ccc3c(c2)OCO3)CC1`, for which the inhibition is 2.97% (inactive).
In the case of `COc1ccccc1NC(=O)c1ccc2c(c1)CCN2S(C)(=O)=O`, the inhibition was 6.1% (inactive).
For `CC(C)NC(=S)N/N=C1\CCCc2ccccc21`, the inhibition is 3.57% (inactive).
As to `Nc1nc(NC(=O)c2ccc(F)cc2)ns1`, the inhibition is 7.21% (inactive).
Then `Cc1nc2ccc(N)cc2c(=O)n1Cc1ccc(Cl)cc1`, with 4.23% (inactive).
On to `Nc1nc(N)c2cc(CNc3ccc(Cl)c(Cl)c3)ccc2n1`, for which the inhibition was 14.7% (inactive).
Turning to `Cc1c(C(C)C[C@H](C)O)oc(=O)c2c1Oc1c(C)c(C(C)C[C@H](C)O)oc(=O)c1C2` (stereo partly drawn), the inhibition is 7.75% (inactive).
For `CCOc1ccc(/C=N/N2CCN(Cc3ccccc3)CC2)cc1`, the inhibition was -1.17% (inactive).
Turning to `CCN(CC)c1ccc(C=NN2CCCCCC2)cc1`, the inhibition was -1.67% (inactive).
Consider `CCOc1ccccc1/C=N/N1CCN(Cc2ccccc2)CC1`, for which the inhibition is -6.47% (inactive).
The same measure for `CCN(CC)c1ccc(/C=N\N2CCN(Cc3ccc(C)cc3)CC2)cc1`: 20.7% (inactive).
Turning to `CN1CCN(/N=C/c2ccc(N(c3ccccc3)c3ccccc3)cc2)CC1`, the inhibition was 15.3% (inactive).
For `CCN(CC)c1ccc(/C=N/N2CCN(c3ccccn3)CC2)cc1`, the inhibition is 13.5% (inactive).
As for `CN1CCN(/N=C/c2ccc(N(C)c3ccccc3)cc2)CC1`, the inhibition was 27.2% (inactive).
Then `C(=N\N1CCN(Cc2ccccc2)CC1)/c1ccccc1`, with 8.38% (inactive); and `COc1cccc(-c2nn(C)c3sc(C(=O)NCc4ccc(C)cc4)cc23)c1`, with 5.17% (inactive).
As to `CCOC(=O)c1[nH]c(C)c(C(=O)OCC(=O)NCc2ccc(OC)c(OC)c2)c1C`, the inhibition was 1.24% (inactive).
On to `Cn1ncc2c(NCc3ccccc3)nc(NCCCO)nc21`, for which the inhibition was 8.06% (inactive).
Regarding `CC(C)CC(NC(=O)OC(C)(C)C)c1cn([C@@H](Cc2cc3ccccc3[nH]2)C(=O)N2CCN(C(=O)OC(C)(C)C)CC2)nn1` (stereo partly drawn), the inhibition is 9.06% (inactive).
For `COC(=O)c1c(C)[nH]c(C(=O)OC(C)C(=O)N2CCOCC2)c1C` (stereo not drawn), the inhibition was 13.4% (inactive).
Turning to `O=C(COC(=O)CC12CC3CC(CC(C3)C1)C2)Nc1ncc(Cl)cc1Cl`, the inhibition is 3.82% (inactive).
For `COc1ccc(C(=O)OCC(=O)N2CCN(C(=O)c3ccco3)CC2)cc1OC`, the inhibition was 0.19% (inactive).
As for `COc1ccc2c(c1)C(c1ccc(C)o1)=NNC(c1ccccc1)=N2`, the inhibition is 2.46% (inactive).
As for `CCC1=NN(C(=O)Cc2ccccc2)C(O)(c2ccncc2)C1` (stereo not drawn), the inhibition was 5.64% (inactive).
Turning to `CCN(CC)c1ccc(/C=N/N2CCN(Cc3ccccc3)CC2)c(O)c1`, the inhibition was 25.7% (inactive).
On to `CCN(CC)c1ccc(/C=N/N2CCN(Cc3ccc(C)cc3)CC2)c(O)c1`, for which the inhibition was 15.3% (inactive).
For the compound `CCN(CC)c1ccc(/C=N/N2CCN(c3ccccc3OC)CC2)cc1`, the inhibition is 13% (inactive).
As to `CCN(Cc1ccccc1)c1ccc(/C=N/NC(=O)c2cccc(S(=O)(=O)N3CCOCC3)c2)cc1`, the inhibition was 9.77% (inactive).
Regarding `Cc1c(N(CC(=O)O)S(=O)(=O)c2ccccc2)c(=O)n(-c2ccccc2)n1C`, the inhibition is 11.2% (inactive).
The same measure for `O=C(c1ccc(NS(=O)(=O)c2cccc3cccnc23)cc1)N1CCCCC1`: -16.1% (inactive); for `CCOc1ccc(NC(=O)CN(C)C(=O)c2ccc(C)c(S(=O)(=O)N3CCCCC3)c2)cc1OCC`: 6.08% (inactive); for `O=[N+]([O-])c1ccc2[nH]c(O)c(N=NC(=S)NCC3CCCO3)c2c1` (stereo not drawn): 9.66% (inactive).
Then `COc1cccc(NC(=O)C(=O)NCC2CCCN2S(=O)(=O)c2ccccc2)c1` (stereo not drawn), with 3.83% (inactive); and `CCc1ccccc1-n1nnnc1-c1cnccc1C(F)(F)F`, with 4.03% (inactive); and `O=S(=O)(Cc1c(F)cccc1Cl)c1ncn[nH]1`, with 5.34% (inactive).
For `CN(C)c1ccc(CNn2cnnc2SCC(=O)NC(C)(C)C)cc1`, the inhibition is 14.5% (inactive).
With `Cc1[nH]n(-c2ccccc2)c(=O)c1-c1ccc(Cl)cc1`, the inhibition is 8.45% (inactive).
For `Cc1[nH]n(-c2cccc(Cl)c2)c(=O)c1-c1ccccc1`, the inhibition was 30.6% (inactive).
Take `COc1ccc([N+](=O)[O-])cc1N(CC(=O)N1CCN(Cc2ccccc2)CC1)S(C)(=O)=O`: the inhibition is 6.86% (inactive).
As to `COc1ccc(OC)c(NC(=O)COC(=O)CCCN2C(=O)c3ccccc3C2=O)c1`, the inhibition was 3.2% (inactive).
Then `C[C@@H]1COC(=O)CCC/C=C\C[C@@H](CC(=O)N(CCO)Cc2ccccc2)C(=O)N1`, with 4.52% (inactive); and `COc1ccc(-c2cc3ccccc3n2CC(O)CN2CCOCC2)cc1` (stereo not drawn), with 4.64% (inactive).
`COc1ccc(-c2cc3ccccc3n2CC(O)CN2CCC(C)CC2)cc1` (stereo not drawn): the inhibition is 9.85% (inactive).
`COc1ccc(C(=O)N/C(=C\c2ccc(-c3cccc([N+](=O)[O-])c3)o2)C(=O)NCCCN2CCOCC2)cc1`: the inhibition is -23.2% (inactive).
Consider `Cc1cccc(C)c1NC(=O)Cn1nnc(-c2ccc(N3CCOCC3)cc2)n1`, for which the inhibition was 3.65% (inactive).
In the case of `Cc1nc(N2CCN(c3ccccc3F)CC2)[nH]c(=O)c1C`, the inhibition was 6.5% (inactive).
With `Cc1c(C(=O)N(Cc2ccncc2)CC2CCCO2)oc2c(F)cccc12` (stereo not drawn), the inhibition was 5.69% (inactive).
For `COc1cc(C=O)ccc1OC(=O)c1cccnc1`, the inhibition was 7.23% (inactive).
For `COc1cc(/C=N/n2cnnc2)ccc1OC(=O)c1ccco1`, the inhibition is 16.6% (inactive).
For the compound `COc1cc(/C=N/NC(=O)c2ccncc2)ccc1OC(=O)c1cc(OC)c(OC)c(OC)c1`, the inhibition is 16.1% (inactive).
Take `COc1cc(C=O)ccc1OC(=O)c1ccncc1`: the inhibition is 14.9% (inactive).
On to `COc1cc(CC(=O)OCc2cccc([N+](=O)[O-])c2)cc(OC)c1OC`, for which the inhibition was 2.78% (inactive).
Consider `CCCCCC(=O)Nc1ccc(N2CCN(C(=O)CCC)CC2)cc1`, for which the inhibition is -1.29% (inactive).
`CCOC(=O)C1(Cc2cccc(OC)c2)CCN(CC(O)CO)CC1` (stereo not drawn): the inhibition was -0.09% (inactive).
With `CCOc1ccc(-c2nc3c(s2)CCc2onc(-c4ccc(OC)cc4)c2-3)cc1`, the inhibition was 1.06% (inactive).
Take `O=S(=O)(c1ccccc1Cl)N1CCCC1c1nc(-c2cccc(Cl)c2)no1` (stereo not drawn): the inhibition is 2.74% (inactive).

(Values after PubChem BioAssay AID624330 (Southern Research Specialized Biocontainment Screening …, 2012).)
